Screens as filed in PubChem BioAssay.
AddAB inh: less growth of phage-infected E. coli with AddAB; inhibition, % at 11.9 µM; 330,000 compounds, 0.29% hits; E. coli expressing H. pylori AddAB, absorbance growth; in the data active means inhibition above about 12%
phage Ecoli inh: E. coli growth loss with phage present; growth absorbance; inhibition, % at 11.9 µM; 360,000 compounds, 0.26% hits; AID 651602; in the data active means inhibition above about 11%
E coli growth-1: reduces bacterial viability in AddAB counter-screen | E. coli V3065 growth, OD600 absorbance, 18 h | inhibition, % at 11.9 µM | 330,000 compounds, 0.27% hits | AID 449728;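 active means inhibition above the campaign's mean inhibition across all tested compounds plus 3 SD, cut at about 9.9% in these data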;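 further: uninfected addAB+ strain grown without phage in ampicillin broth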
Tat export inh: blocks Tat-dependent protein export in E. coli; inhibition, % at 10 µM; E. coli MC4100 TorA-mCherry Tat export, fluorescence; 340,000 compounds, 0.036% hits; AID 488895;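 active means mean replicate inhibition at least 50% and at least half of replicates individually reaching 50%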;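 further: exported cargo escapes ClpAP degradation while cytoplasmic cargo is degraded and loses fluorescence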
E coli growth-2: inhibitors of Escherichia coli growth; OD600, 23 h; stronger effect = lower value; OD600 absorbance (no concentration beside the values); 330,000 compounds, 0.21% hits; AID 1053175;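 active means OD600 absorbance below the run mean of sample wells minus 3.6 SD, in any replicate, cut at about 0.56 in these data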
AddAB confirm: growth loss of T4-infected E. coli expressing H. pylori AddAB, confirmed. inhibition, % at 11.9 µM. E. coli V3065 expressing H. pylori AddAB, T4 phage, OD; T4 phage with gene 2 nonsense mutations. 880 compounds, 64% hits. shares compounds with AddAB inh. AID 488942;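 active means mean inhibition above a set limit taken from the earlier primary screen, cut at about 13% in these data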;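 further: higher means less bacterial growth since AddAB block lets phage replicate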
RecBCD counter: counter-screen: growth loss of RecBCD+ E. coli with mutant T4 phage. shares compounds with AddAB inh. E. coli V66 + mutant T4 phage, OD growth. AID 488955. inhibition, % at 11.9 µM. 880 compounds, 73% hits;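 active means mean inhibition above the mean of solvent-only control wells plus 3 SD, cut at about 4% in these data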;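 further: optical density read after an 18 h incubation at 37 °C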
Bact viability: reduces bacterial viability, AddAB inhibitor counter-screen; inhibition, % at 11.9 µM; 880 compounds, 35% hits; absorbance (AddAB counterscreen); shares compounds with AddAB inh; in the data active means inhibition above about 25%
RecBCD conf: confirmation: growth loss of phage-infected RecBCD+ E. coli (RecBCD inhibitor screen) | AID 651982 | E. coli V66 + T4 2- phage, growth OD | shares compounds with phage Ecoli inh | inhibition, % at 11.9 µM | 890 compounds, 45% hits;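 active means mean inhibition over triplicates exceeding the hit threshold derived in the original primary screen, cut at about 11% in these data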
Ecoli viability: counter-screen for RecBCD inhibitors: inhibitors of bacterial viability. shares compounds with phage Ecoli inh. E. coli viability, absorbance (OD) growth. inhibition, % at 11.9 µM. 890 compounds, 29% hits; in the data active means inhibition above about 20%;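 further: E. coli strain V66 grown with compound alone and no phage infection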
AddAB counter: growth loss of phage-infected AddAB E. coli, RecBCD counter-screen. shares compounds with phage Ecoli inh. E. coli expressing H. pylori AddAB + T4 phage, OD growth; gene 2 mutant T4, recBCD-deleted host. AID 651984. inhibition, % at 11.9 µM. 890 compounds, 45% hits;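 active means mean inhibition above the solvent-only control wells' mean plus 3 SD, cut at about 22% in these data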;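 further: higher means less bacterial growth from phage killing when AddAB is blocked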
Each line names hits and unclear results; the compound was inactive in the other large screens (follow-up assays come after a bar, where shown). In the library only some 0.5% were active in any assay of this set; here they are far more common.

O=c1cc2oc3cc(O)c(O)cc3c(-c3ccccc3O)c-2cc1O	none (no result: AddAB inh, phage Ecoli inh, E coli growth-1)
Cc1cc(NS(=O)(=O)c2ccc(N)cc2)no1	AddAB inh 12, phage Ecoli inh 16, E coli growth-1 10 (no result: Tat export inh, E coli growth-2) | AddAB confirm 18 | RecBCD counter 9.4 | Bact viability inactive | RecBCD conf inactive | Ecoli viability inactive | AddAB counter 27
O=[N+]([O-])c1ccc2c(c1)oc1ccccc12	none
CC(=NNc1ccc(S(=O)(=O)N2CCCCC2)cn1)c1cccc(Br)c1	none (no result: AddAB inh, phage Ecoli inh, E coli growth-1, Tat export inh)
COc1cc2c(cc1OC)-c1nnc(C)n1C(C)(C)C2	none
O=C(Cc1ccc([N+](=O)[O-])cc1)N/N=C/c1ccc([N+](=O)[O-])o1	AddAB inh 21, phage Ecoli inh 13, E coli growth-1 14 (no result: E coli growth-2) | AddAB confirm 75 | RecBCD counter 7.1 | Bact viability inactive | RecBCD conf inactive | Ecoli viability inactive | AddAB counter 67
FC(F)Oc1ccc(NC(=S)NCc2nc3ccccc3[nH]2)cc1	AddAB inh 16, phage Ecoli inh 17, E coli growth-1 17 | AddAB confirm 33 | RecBCD counter 19 | Bact viability inactive | RecBCD conf 21 | Ecoli viability inactive | AddAB counter 36
O=C(NN=Cc1ccc(OC(=O)c2ccccc2Cl)cc1)c1ccccn1	none (no result: AddAB inh, phage Ecoli inh, E coli growth-1, Tat export inh)
Cc1ccc(S(=O)(=O)N2C(c3cccc(Cl)c3)CC=C(C(=O)O)C2c2ccc(Cl)cc2)cc1 (configuration not stated)	none (no result: AddAB inh, phage Ecoli inh, E coli growth-1, Tat export inh)
Oc1ccc(N=Nc2ccc3c(c2)OCCO3)c2ncccc12	AddAB inh 13, phage Ecoli inh 11 | AddAB confirm 13 | RecBCD counter 9.6 | Bact viability inactive | RecBCD conf inactive | Ecoli viability inactive | AddAB counter inactive
O=C(CSc1ccc(-c2ccccn2)nn1)c1ccccc1	AddAB inh 13, phage Ecoli inh 14, E coli growth-1 12 | AddAB confirm inactive | RecBCD counter 11 | Bact viability inactive | RecBCD conf inactive | Ecoli viability inactive | AddAB counter 24
CCOC(=O)c1c[nH]c2c([N+](=O)[O-])cc(OC)cc2c1=O	phage Ecoli inh 12, E coli growth-2 0.45 (no result: AddAB inh, E coli growth-1) | RecBCD conf inactive | Ecoli viability inactive | AddAB counter 44
COc1ccc(/C=N/NC(=O)c2nc(-c3ccccc3)n(-c3ccccc3)n2)c(O)c1	AddAB inh 21, phage Ecoli inh 22, E coli growth-1 19 (no result: E coli growth-2) | AddAB confirm inactive | RecBCD counter 19 | Bact viability inactive | RecBCD conf 11 | Ecoli viability inactive | AddAB counter inactive
COc1ccc(C=C2Oc3ccccc3C2=O)cc1	none (no result: AddAB inh, phage Ecoli inh, E coli growth-1, Tat export inh)
C#CCOCCOCCOCCNc1nc(N2CCN(C(=O)C(Cc3ccc(O)cc3)n3cc(C(N)CC(C)C)nn3)CC2)nc(N2CCN(C(=O)C(CCCCN)n3cc(C(N)C(C)CC)nn3)CC2)n1 (configuration not stated)	none (no result: AddAB inh, phage Ecoli inh, E coli growth-1, Tat export inh)
Cc1cccc(NC(=O)c2ccccc2O)c1C	none
N#CCCN(C(=O)CSc1nc2ccccc2c(=O)[nH]1)c1ccc(F)cc1	phage Ecoli inh 12.1 | RecBCD conf inactive | Ecoli viability inactive | AddAB counter inactive
COc1cc(-c2nnc(SCc3cc(=O)oc4cc(O)c(O)cc34)o2)cc(OC)c1OC	AddAB inh 18, phage Ecoli inh 16, E coli growth-1 18 | AddAB confirm 18 | RecBCD counter 16 | Bact viability inactive | RecBCD conf inactive | Ecoli viability inactive | AddAB counter inactive
O=[N+]([O-])c1cc(Cl)c2cccnc2c1O	AddAB inh 68, phage Ecoli inh 52, E coli growth-1 62, E coli growth-2 0.067 | AddAB confirm 63 | RecBCD counter 70 | Bact viability 63 | RecBCD conf 78 | Ecoli viability 79 | AddAB counter 63
COc1ccc(C2C=CCN(C(=O)C(Cc3ccccc3)NC(=O)OCC3c4ccccc4-c4ccccc43)CC(=O)N2Cc2ccc(F)cc2)cc1 (configuration not stated)	none (no result: AddAB inh, phage Ecoli inh, E coli growth-1, Tat export inh)
Nc1ccc(S(=O)(=O)Nc2nccs2)cc1	AddAB inh 29, phage Ecoli inh 12, E coli growth-1 15 | AddAB confirm inactive | RecBCD counter 5.5 | Bact viability inactive | RecBCD conf inactive | Ecoli viability inactive | AddAB counter 27
O=C(O)CCC(=NNc1ccc(S(=O)(=O)N2CCOCC2)cc1[N+](=O)[O-])c1cccs1	none (no result: AddAB inh, phage Ecoli inh, E coli growth-1, Tat export inh)
